# Reference: PubChem BioAssay AID504833 (Johns Hopkins Ion Channel Center, 2011)
# About 2,200 (88%) of roughly 2,500 compounds were called active. So high a share suggests a set chosen from earlier hits. Only a sample is shown. Values without a mark were called inactive.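 Rule for the calls: active = primary screen active, with duplicate mean activation above negative control mean plus 3 SD (cut at about 11% in these data); inactive = the rest.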
# Biological target: High affinity choline transporter 1 (Homo sapiens) (UniProt Q9GZV3)
# Sequence (Q9GZV3 whole entry, looked up): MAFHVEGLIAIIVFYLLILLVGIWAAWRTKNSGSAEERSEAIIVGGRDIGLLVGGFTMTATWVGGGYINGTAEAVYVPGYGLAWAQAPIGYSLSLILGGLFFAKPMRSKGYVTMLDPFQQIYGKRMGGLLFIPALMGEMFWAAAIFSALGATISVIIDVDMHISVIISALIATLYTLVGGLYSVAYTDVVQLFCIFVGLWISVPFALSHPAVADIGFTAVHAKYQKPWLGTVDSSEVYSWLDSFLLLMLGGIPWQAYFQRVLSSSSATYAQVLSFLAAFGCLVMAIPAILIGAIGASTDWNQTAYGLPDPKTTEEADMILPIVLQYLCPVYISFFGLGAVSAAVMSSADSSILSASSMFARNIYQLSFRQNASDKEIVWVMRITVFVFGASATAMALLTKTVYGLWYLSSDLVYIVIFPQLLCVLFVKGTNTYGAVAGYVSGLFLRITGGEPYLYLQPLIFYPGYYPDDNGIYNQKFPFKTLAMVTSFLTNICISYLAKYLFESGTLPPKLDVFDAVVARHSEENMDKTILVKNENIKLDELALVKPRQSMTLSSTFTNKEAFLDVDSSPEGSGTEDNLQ
# Experiment: human choline transporter potentiators – cell-based, membrane potential dye, duplicate, confirmation (AID 504833)
# Conditions: CHT-expressing cells, membrane potential dye fluorescence (FDSS); at 10 µM; active compounds read high; % of choline EC20–EC90 response window; HEK293 expressing CHT LV-AA mutant; choline added at its EC20
row,SMILES,activation
1,CN1CCN(c2cc(N3CCNCC3)ccc2[N+](=O)[O-])CC1,80.3% (active)
2,Cc1nc2ccc(N3CCN(C)CC3)cc2nc1C,20.3% (active)
3,CCN1CCN(c2ccc([N+](=O)[O-])cc2C#N)CC1,43.4% (active)
4,CCCCCn1c(=O)c(C(=O)Nc2c(C)n(C)n(-c3ccccc3)c2=O)c(O)c2ccccc21,6.79%
5,CC[N+](CC)(CC)CCCCCCCCCC[N+](CC)(CC)CC,41% (active)
6,CCOc1ccc(-c2cc(C)[n+](CCN(CC)CC)c(-c3ccc(OCC)cc3)c2)cc1,34.4% (active)
